Compounds with a hit are over-represented: about 1.2% of the library has one in this group of screens.
EPAC1 ag: activates human EPAC1 exchange factor; AID 720707; Potency, µM (doses to about 154 µM), actives largely listed as activators; EPAC1 agonist qHTS, biochemical assay; response scale: 100% = response to 6.5 mM cAMP; O95398; 0.073% of 360,000 active; further: nearly all actives have a fitted effect of over 60% in size
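Multi-concentration qHTS readout: loss of Rap1B-bound BODIPY-GDP fluorescence driven by 100 nM EPAC1 with excess GDP (50 uM), monitored kinetically at room temperature; agonist response expressed relative to 6.5 mM cAMP.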
EPAC2 antag: EPAC2 (human) antagonism. 0.18% of 360,000 active. EPAC2 GEF exchange of Rap1B-BODIPY-GDP, fluorescence. Q8WZA2. Potency, µM (titrated, usually from 114 µM), actives largely listed as inhibitors; further: nearly all actives have a fitted effect of over 45% in size
VDR inhibitor: blocks the human vitamin D receptor; P11473; AID 504847; Potency, µM, actives largely listed as inhibitors; 0.93% of 400,000 active; VDR-SRC2-3 peptide fluorescence polarization, 2 h
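Fluorescence polarization assay of small-molecule disruption of VDR binding to coregulator peptide SRC2-3. Compounds and controls pin-transferred, then read after 2 h incubation at ambient room temperature.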
EPAC2 agonist: EPAC2 (human) agonism; Potency, µM (series often up to 154 µM), actives largely listed as activators; EPAC2 activation, biochemical qHTS; response scale: 100% = 6.5 mM cAMP response; Q8WZA2; AID 720711; 0.079% of 360,000 active; further: nearly all actives have a fitted effect of over 50% in size
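In this primary screen, activation is scored as increased exchange of BODIPY-GDP from Rap1B by 100 nM EPAC2, with 50 uM GDP as competitor. Signal is normalized to the 6.5 mM cAMP agonist control.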
EPAC1 antag: antagonists of human EPAC1; AID 720709; O95398; Potency, µM (titrated, usually from 115 µM), usual class: inhibitors; EPAC1 GEF assay, Rap1b-BODIPY-GDP exchange fluorescence; 0.14% of 360,000 active; further: nearly all actives have a fitted effect of over 50% in size
USP1-UAF1 inh: blocks the human USP1/UAF1 deubiquitinase complex; Potency, µM (top dose mostly 57.1 µM), most hits filed as inhibitors; 0.23% of 390,000 active; O94782; AID 743255; recombinant USP1/UAF1, Ub-Rhodamine cleavage fluorescence; further: nearly all actives have a fitted effect of over 60% in size
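In this screen, compounds sit with the deubiquitinase complex (1nM) for 15 min at room temperature before Ub-Rho is added at 150nM final. Fluorescence rise is then followed for 6 reads every 60 seconds.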
Numbers stand for hits. The call rests on the fitted dose curve; in most records, active means well fitted curve in the direction sought with a large enough effect; inconclusive means small, poorly fitted or top-dose-only effect, or another doubt; inactive means no such curve, though single readings can be large; an effect the other way counts as inactive or inconclusive.

For O=[N+]([O-])c1cc(C(F)(F)F)cc([N+](=O)[O-])c1NN=C1CCCCC1 the results were EPAC1 ag inactive, EPAC2 antag inactive, VDR inhibitor 50µM, EPAC2 agonist inactive, EPAC1 antag inconclusive and USP1-UAF1 inh inactive.
For O=S(=O)(c1ccc(Cl)cc1)N1CCSC1c1ccco1 (stereo unspecified) the results were EPAC1 ag inactive, EPAC2 antag inactive, VDR inhibitor inactive, EPAC2 agonist inactive, EPAC1 antag inconclusive and USP1-UAF1 inh inactive.
CC1=CC(=O)Nc2ccccc2S1 was read as EPAC1 ag inactive, EPAC2 antag inactive, VDR inhibitor inactive, EPAC2 agonist inactive, EPAC1 antag inactive and USP1-UAF1 inh 22µM.
Screening Cc1cc(C)c(S(=O)(=O)ON2C(=O)c3ccccc3C2=O)cc1C returned EPAC1 ag inactive, EPAC2 antag inactive, VDR inhibitor 32µM, EPAC2 agonist inactive, EPAC1 antag inactive and USP1-UAF1 inh inactive.
Cc1ccc(CNC(=O)c2cn(C3CCCCC3)c(=O)c3c2c2ccccc2n3C)o1 was read as EPAC1 ag inactive, EPAC2 antag inactive, VDR inhibitor 79.4µM, EPAC2 agonist inactive, EPAC1 antag inactive and USP1-UAF1 inh inactive.
Screening COc1cc(/C=C/C(=O)NC(=O)c2ccccc2O)ccc1O returned EPAC1 ag inactive, EPAC2 antag inactive, VDR inhibitor inactive, EPAC2 agonist inactive, EPAC1 antag inactive and USP1-UAF1 inh inactive.
`CC(C)C[C@H](NC(=O)[C@H](CC(C)C)NC(=O)[C@H](CCC(N)=O)NC(=O)[C@H](CO)NC(=O)[C@@H]1CCCN1C(=O)[C@H](CO)NC(=O)[C@H](CO)NC(=O)[C@@H](NC(=O)[C@H](Cc1cnc[nH]1)NC(=O)[C@H](CCC(=O)O)NC(=O)[C@H](Cc1ccc(O)cc1)NC(=O)[C@H](CCCCN)NC(=O)[C@H](CCC(N)=O)NC(=O)[C@H](Cc1ccc(O)cc1)NC(=O)[C@H](CC(=O)O)NC(=O)[C@@H](NC(=O)[C@@H]1CCCN1C(=O)[C@H](CC(=O)O)NC(=O)[C@H](CC(N)=O)NC(=O)[C@H](CC(=O)O)NC(=O)CNC(=O)[C@H](CC(=O)O)NC(=O)[C@@H]1CCCN1C(=O)[C@H](CCC(N)=O)NC(=O)[C@H](Cc1ccc(O)cc1)NC(=O)[C@H](C)NC(=O)[C@H](Cc1c[nH]c2ccccc12)NC(=O)[C@H](Cc1ccccc1)NC(=O)[C@@H](NC(=O)[C@@H](N)CO)[C@@H](C)O)[C@@H](C)O)[C@@H](C)O)C(=O)N[C@@H](C)C(=O)N1CCC[C@H]1C(=O)NCC(=O)N[C@@H](CC(=O)O)C(=O)N[C@@H](Cc1ccc(O)cc1)C(=O)O` gave VDR inhibitor inactive.
For COC(=O)COc1ccc(-c2nccc(-c3ccccn3)n2)cc1 the results were EPAC1 ag inactive, EPAC2 antag inactive, VDR inhibitor inactive, EPAC2 agonist inactive, EPAC1 antag inactive and USP1-UAF1 inh inactive.
S=C(NNc1ccnc2cc(Cl)ccc12)Nc1ccc(Cl)cc1Cl was read as EPAC1 ag inactive, EPAC2 antag inactive, VDR inhibitor 79.4µM, EPAC2 agonist inactive, EPAC1 antag inactive and USP1-UAF1 inh inactive.
CCC(=O)NC(c1cccs1)c1cc(Cl)c2ccccc2c1O (stereo unspecified) was read as EPAC1 ag inactive, EPAC2 antag 79µM, VDR inhibitor inactive, EPAC2 agonist inactive and EPAC1 antag inactive.
For O=c1c2ccccc2sn1-c1cccc(Cl)c1 the results were EPAC1 ag inactive, EPAC2 antag inactive, EPAC2 agonist inactive, EPAC1 antag inactive and USP1-UAF1 inh inactive.
Screening Cc1cc(OC(C)C(=O)Nc2c(C(=O)c3ccc(F)cc3)oc3ccccc23)ccc1Cl (stereo unspecified) returned VDR inhibitor inactive and USP1-UAF1 inh inactive.
Screening CCN(CC)c1ccc(/C=C2\C(=O)N(c3nnc(C)c(=O)[nH]3)N=C2C)cc1 returned EPAC1 ag inactive, EPAC2 antag inactive, VDR inhibitor 15.8µM, EPAC2 agonist inactive, EPAC1 antag inactive and USP1-UAF1 inh inactive.
For CCOc1ccc(C2NC(=O)C(C#N)=C(S)N2c2cccc(C)c2)cc1OC (stereo unspecified) the results were EPAC1 ag inactive, EPAC2 antag inactive, VDR inhibitor 79µM, EPAC2 agonist inactive, EPAC1 antag inactive and USP1-UAF1 inh inactive.
Screening CN(C)c1ccc2cc(S(=O)(=O)O)cc(O)c2c1 returned EPAC1 ag inactive, EPAC2 antag inactive, VDR inhibitor 50.1µM, EPAC2 agonist inactive, EPAC1 antag inactive and USP1-UAF1 inh inconclusive.
`CN(C)CCCN(C(=O)c1ccc(S(=O)(=O)N(C)C2CCCCC2)cc1)c1nc2ccc(F)cc2s1` gave EPAC1 ag inactive, EPAC2 antag inactive, VDR inhibitor inactive, EPAC2 agonist inactive, EPAC1 antag inactive and USP1-UAF1 inh inactive.
For Cc1ccccc1-c1nccc(Nc2ccc(F)cc2)n1 the results were VDR inhibitor inactive.
`COc1ccc(CNc2ccnc(-c3c(C)noc3C)n2)c(OC)c1` gave VDR inhibitor inactive.
For CS(=O)(=O)c1ccc(C(=O)OCc2nnc(-c3ccccc3)o2)cc1[N+](=O)[O-] the results were EPAC1 ag inactive, EPAC2 antag inactive, VDR inhibitor inconclusive, EPAC2 agonist inactive, EPAC1 antag 89µM and USP1-UAF1 inh inactive.

From PubChem BioAssay
